Compound activity deposited in PubChem by National Center for Advancing Translational Sciences (NCATS).
This is a sample that favours compounds with a hit; in the whole collection about 10% have one here.
Six1-Eya2 inh – Six1/Eya2 interaction inhibition. AlphaScreen GST-Six1/His-Eya2 binding, biochemical; hits give low values. activity change, % (no concentration beside the values). 0.56% of 360,000 active; in the data active = activity change below about -65%; inconclusive = mostly about -30% to -63%; note: % is set by controls: 0 for no effect and ±100 for the full control effect
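AlphaScreen with GST-Six1 and His-Eya2 (5X mix: 250 nM and 500 nM), glutathione donor and nickel acceptor beads; buffer 50 mM Tris pH 8.0, 300 mM NaCl, 1 mM TCEP; 1 h at 37 C in the dark.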
HP1b chromo inh – inhibitors of HP1-beta chromodomain binding to methylated histone tails; AlphaScreen HP1-beta / biotin-H3K9me3 peptide binding; 0.56% of 390,000 active; AID 540317; Potency, µM (titrated, usually from 114 µM), inactives show at the top dose activity change, negative = inhibition, actives largely listed as inhibitors; note: potency is the fitted concentration of half-maximal effect; nearly all actives have a fitted effect of over 70% in size
Target sequence (P83916 whole entry, looked up): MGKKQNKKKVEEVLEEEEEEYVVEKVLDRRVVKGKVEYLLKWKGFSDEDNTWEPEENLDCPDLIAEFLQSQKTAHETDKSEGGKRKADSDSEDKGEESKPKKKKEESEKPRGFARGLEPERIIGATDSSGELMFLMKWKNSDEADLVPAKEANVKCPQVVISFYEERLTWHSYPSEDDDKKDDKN
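Compound inhibition of the preformed complex between 50 nM HP1-beta and 50 nM biotinylated H3K9me3 peptide was read by AlphaScreen. Buffer was PBS pH 7.4 with 0.01% Tween-20. Incubations ran 30 min at room temperature, with 10 ug/mL donor/acceptor beads.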
G9a inh – inhibitors of human histone lysine methyltransferase G9a | Q96KQ7 | G9a H3K9 monomethylation, AlphaScreen, 2 h | Potency, µM (series often up to 102 µM), without a hit: top-dose activity, negative = inhibition, actives largely listed as inhibitors | 8.8% of 350,000 active | AID 504332; note: potency is the fitted concentration of half-maximal effect; % is set by controls: 0 for no effect and ±100 for the full control effect; nearly all actives have a fitted effect of over 75% in size
Target sequence (Q96KQ7 913-1193 limits assumed): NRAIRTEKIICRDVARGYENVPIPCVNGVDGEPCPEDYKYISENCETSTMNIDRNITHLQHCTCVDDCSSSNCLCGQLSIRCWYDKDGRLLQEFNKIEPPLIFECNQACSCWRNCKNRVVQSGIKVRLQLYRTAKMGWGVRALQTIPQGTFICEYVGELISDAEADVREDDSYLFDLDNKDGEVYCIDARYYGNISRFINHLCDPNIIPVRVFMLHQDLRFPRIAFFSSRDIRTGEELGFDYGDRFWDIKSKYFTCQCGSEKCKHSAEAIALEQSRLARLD
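Using a bead-based AlphaScreen, monomethylated H3K9 product from 2 h room-temperature reactions (G9a 20 nM, peptide 500 nM, SAM 20 uM) was detected with 0.5 ug/mL rabbit anti-H3K9me1 antibody.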
CtBP-E1A inh – blocks the CtBP interaction with E1A. 0.49% of 340,000 active. AlphaScreen GST-E1A/His-CtBP binding, 1536-well; hits give low values. activity change, % (no concentration beside the values); in the data active = activity change below about -65%; inconclusive = mostly about -30% to -63%; note: % is set by controls: 0 for no effect and ±100 for the full control effect
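Protein mix (5X: 125 nM each GST-E1A, His-CtBP) was incubated with pinned compound 2 h at 37 deg C in dark, in 50 mM Tris pH 8.0 buffer with 300 mM NaCl. Glutathione donor and nickel acceptor beads followed; AlphaScreen signal read after 1 h.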
BAZ2B inh – BAZ2B (human) inhibition; Potency, µM (series often up to 114 µM), without a hit: at the top dose activity change, negative = inhibition, actives largely listed as inhibitors; AlphaScreen BAZ2B-H3K14Ac peptide displacement; Q9UIF8; AID 504333; 4.4% of 360,000 active; note: potency is the fitted concentration of half-maximal effect; % is set by controls: 0 for no effect and ±100 for the full control effect; nearly all actives have a fitted effect of over 60% in size
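BAZ2B (50 nM) with biotin-H3(5-23)K14Ac peptide (50 nM) in PBS pH 7.4, 0.01% Tween-20, preformed 30 min, then compound 30 min at room temperature; top concentration 110uM. AlphaScreen streptavidin donor/nickel chelate acceptor beads (10 ug/mL final), 20 min dark, signal read.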
JMJD2A Tudor – blocks the human JMJD2A Tudor domain. O75164. AlphaScreen JMJD2A-Tudor / H3K4me3 peptide binding. Potency, µM (doses to about 114 µM), for the others: at the highest dose activity change, negative = inhibition, hits mostly inhibitors. 4.4% of 390,000 active. AID 504339; note: potency is the fitted concentration of half-maximal effect; % is set by controls: 0 for no effect and ±100 for the full control effect; nearly all actives have a fitted effect of over 50% in size
The depositor's hits bear a star; u = inconclusive; x = not tested or not shown; [ ] = dose if it differs, or a comment. Unless noted, calls come from the whole dose curve; as a rule, active = well fitted inhibition curve with a large enough effect; inconclusive = small, poorly fitted or top-dose-only effect; inactive = no such curve, though single readings can be large or run the other way.

SMILES	Six1-Eya2 inh	HP1b chromo inh	G9a inh	CtBP-E1A inh	BAZ2B inh	JMJD2A Tudor
O=C(CCC(=O)Nc1nnc(C2CCCCC2)s1)Nc1ccccc1	0	35%	-6%	-5	-5%	-2%
O=C(CSc1ccccc1)N1CCc2ccccc21	5	55%	40%[59 µM]	8	8%	19%
COC(=O)/C(=C\Nc1ccc(Cl)cc1Cl)NC(=O)c1ccc(OC)cc1	-15	8%	u	-11	-30%	-11%
COc1ccc(OC)c(NC2c3ccccc3C(=O)N2Cc2ccc3c(c2)OCO3)c1 (centres undefined)	u	u	32µM*	u	35µM*	45µM*
CCOC(=O)c1cc(-c2ccc(OC)cc2)n(CCC(=O)NCCc2ccc(OCC)c(OCC)c2)c1C	x	29%	-28%[59 µM]	x	-1%	-21%
O=C(N/N=C/c1ccccn1)c1ccc(Cl)c(Cl)c1	x	x	x	x	-1%	x
O=S(=O)(c1cc(O)ccc1O)c1cccc2c(S(=O)(=O)c3cc(O)ccc3O)cccc12	u	16µM*	20%[2.33 µM]	-16	11µM*	18µM*
O=C(NN1CCOCC1)c1cccc2ccccc12	-1	2%	-10%	3	-4%	50µM*
Cc1cccc(C2N(c3ccc(F)cc3)C(=O)C3CCCN32)c1 (centres undefined)	-2	50%	x	2	x	-8%
O=C(/C=C/c1ccccc1)c1cc(Br)ccc(=O)c1O	-25	u	13µM*	-1	45µM*	56µM*
COc1cccc(-c2cncnc2NC2CCNCC2)c1	x	x	4%[0.501 µM]	x	x	x
COc1ccc(NC(=O)C(NS(=O)(=O)c2ccc3c(c2)CCCN3C(C)=O)C(C)C)c(OC)c1 (centres undefined)	3	7%	u	-1	56µM*	-24%
Nc1nc(-c2ccco2)cs1	-14	11%	45µM*	-3	-5%	-7%
Cc1ccc(NC(=O)COC(=O)Cc2c[nH]c3ccccc23)cc1F	-11	9%	35µM*	-1	-35%	u
CCc1ccc(NC(=O)Cn2ncc3c(C)n(Cc4cccc(Cl)c4)c(C)c3c2=O)cc1	x	22%	-5%[59 µM]	x	79µM*	-8%
O=C(NC(=S)NNC(=O)c1ccccc1[N+](=O)[O-])c1ccc(Br)cc1	7	-15%	8.9µM*	-1	7%	-26%
COc1ccccc1Nc1nc(-c2c(C)[nH]c3ccccc23)cs1	-12	u	14µM*	5	40µM*	50µM*
Cc1ccc(C(=O)O)cc1NC(=S)NC(=O)c1ccc([N+](=O)[O-])c(C)c1	2	6%	50µM*	10	u	-6%
CCN1CCN(C(=O)c2ccc(CNS(=O)(=O)c3cccc(OC)c3)cc2)CC1	6	19%	45µM*	-6	u	-11%
CCN1CCOC(=O)C1CC(=O)Nc1ccccc1C(F)(F)F (centres undefined)	x	-17%	2.2µM*	x	-39%	-34%
O=C(Cn1cnc2sc(-c3ccccc3)cc2c1=O)NCc1ccco1	-18	8.9µM*	13µM*	-1	u	3.2µM*
O=C(NCc1ccccc1)C1CCN(S(=O)(=O)c2cc([N+](=O)[O-])ccc2Cl)CC1	2	22%	31%[59 µM]	5	18%	3%
O=[N+]([O-])c1cc([N+](=O)[O-])c2c(=Nc3ccccc3)n(-c3ccccc3)n(O)c2c1	u	u	35µM*	-12	20µM*	u
CCN1/C(=C2\C(=O)N(C)C(=S)N2c2ccccc2)C=Cc2ccccc21	-22	u	-140%[59 µM]	u	40µM*	-29%
O=C(O)CN1C(=O)/C(=C2\SC(=S)N(C(Cc3ccccc3)C(=O)O)C2=O)c2ccccc21 (centres undefined)	-8	-15%	50µM*	-2	56µM*	-27%
SMILES	Six1-Eya2 inh	HP1b chromo inh	G9a inh	CtBP-E1A inh	BAZ2B inh	JMJD2A Tudor
CCCCn1c(N)c(N(CCOC)C(=O)c2cc3c(s2)CCC3)c(=O)[nH]c1=O	-2	9%	18µM*	9	3%	-19%
CCOC(=O)C1CCCN(C(=O)CSc2ccc(NC(C)=O)cc2)C1 (centres undefined)	6	52%	35µM*	1	-20%	0%
Cc1cccc(N2CCN(S(=O)(=O)c3nnc(NC(=O)c4ccc(Cl)cc4)s3)CC2)c1	x	-2%	u	x	-30%	-29%
O=C(Nc1ccccn1)c1ccc2c(c1)OCO2	-2	43%	50µM*	7	-16%	-5%
CCC(O)c1cc2c(cc1NC(=O)c1ccccc1F)OCCO2 (centres undefined)	x	66%	-20%[59 µM]	x	2%	-13%
O=C(CCC1CCCCC1)Nc1nncs1	-10	18%	-2%	-3	-1%	-11%
Cc1c(C(=O)N2CCC(C)CC2)oc2ccc3c(c12)C(O)CC1(CCCCC1)O3 (centres undefined)	-2	32%	-4%	-3	-23%	-25%
O=C(Nc1ccccc1F)Nc1ccccc1Br	3	23%	-5%	x	1%	-11%
Cc1ccc(NC(=O)n2ncc3c(C)cccc32)c(C)c1	14	15%	-21%	-17	-9%	4%
CCOC(=O)c1[nH]cnc1C(=O)Nc1ccncc1	-24	1%	u	-3	50µM*	28µM*
CN1CCN(c2ccc(S(=O)(=O)N3CCCCC3)cc2NC(=O)/C=C/c2ccc(OC(F)F)cc2)CC1	-13	-25%	45µM*	-4	-38%	-34%
Cc1cccc(CS(=O)(=O)c2cn(CC(=O)N3CCOCC3)c3ccccc23)c1	7	50%	10µM*	4	-17%	-9%
COc1ccc(Cl)cc1NC(=O)CCN1CCN(C)CC1	-16	5%	19%[12.7 µM]	-8	u	-17%
COc1ccc(NC(=O)Nc2nnc(N3CCCC3)s2)cc1	x	26%	-33%[59 µM]	x	-3%	-13%
O=C1NC[C@@H](CCCCN2C[C@H](Cc3ccccc3)N(CCC3CCCCC3)C(=O)C2=O)N(CCc2ccc(O)cc2)C1=O	u	x	x	-25	x	x
CN(C)c1ccc(-c2nc3ccccn3c2Nc2ccc3c(c2)OCCO3)cc1	x	u	2.2µM*	x	-32%	13µM*
NC(=O)CC(NC(=O)c1ccc(Br)cc1)c1ccc(NC2CCCCC2)c([N+](=O)[O-])c1 (centres undefined)	1	33%	x	3	-6%	-11%
CCOc1ccccc1C(=O)Nc1cc2c(cc1N1CCCC1)n(CC)c(=O)n2CC	u	-24%[57 µM]	45µM*	x	18µM*	50µM*
O=C(NCc1ccc(F)cc1)c1cc(C2CCCN(C(=O)CCCc3ccccc3)C2)on1 (centres undefined)	1	x	x	3	x	x
COc1ccc2oc(=O)cc(CN3CCN(Cc4ccccc4)CC3)c2c1	-3	14%	-35%[59 µM]	-2	-18%	-33%
Cc1cccc(OCC(=O)Nc2ccccc2N2CCCCC2)c1C	12	127%	22%	18	38%	44%
